From PubChem BioAssay
Calls of active or inactive are those of the source. Rule as the data show it: active = inhibition above about 44%; inactive = the rest.

What follows are compounds tested against Steroidogenic factor 1 (Homo sapiens) (UniProt Q13285) (assay: SF1 (NR5A1) inverse agonists, counter-screen for LRH-1 inverse agonist project, cell-based, luminescence, high throughput (AID 651614;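 also: cells cotransfected with StAR promoter reporter and SF1 expression vector; 0% = vehicle on cells with receptor and 100% = vehicle on cells lacking receptor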)). Conditions: cell-based SF1 luciferase reporter, at 3.6 µM, active compounds read high.
Sequence of Steroidogenic factor 1 (Homo sapiens) (Q13285 whole entry, looked up): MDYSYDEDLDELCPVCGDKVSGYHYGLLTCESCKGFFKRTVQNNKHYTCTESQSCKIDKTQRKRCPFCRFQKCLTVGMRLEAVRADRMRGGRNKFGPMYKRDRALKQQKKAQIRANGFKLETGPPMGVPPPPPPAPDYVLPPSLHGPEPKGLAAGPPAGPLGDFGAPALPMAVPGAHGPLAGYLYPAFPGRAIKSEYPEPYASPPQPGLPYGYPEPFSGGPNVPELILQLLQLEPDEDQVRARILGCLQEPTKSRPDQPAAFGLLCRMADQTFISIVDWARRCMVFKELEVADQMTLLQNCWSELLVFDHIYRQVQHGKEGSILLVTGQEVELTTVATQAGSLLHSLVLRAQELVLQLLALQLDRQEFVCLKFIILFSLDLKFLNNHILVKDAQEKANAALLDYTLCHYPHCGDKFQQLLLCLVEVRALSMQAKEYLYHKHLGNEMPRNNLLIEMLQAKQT

| SMILES | inhibition |
| --- | --- |
| Nc1ccc(Nc2ccncc2[N+](=O)[O-])cc1 | 61.9% (active) |
| COc1cc(OC)cc(C(=O)N[C@H](C(=O)OCC(=O)Nc2ccc3c(c2)OCO3)C(C)C)c1 | 45.9% (active) |
| N#Cc1cc([N+](=O)[O-])ccc1NC(=O)COC(=O)C1CCC(=O)N1 (stereo not given) | 48.9% (active) |
| c1ccc2c(c1)C1=NCCN1c1ccccc1-2 | 50.2% (active) |
| CC(Oc1ccc(S(=O)(=O)N2CCCC2)cc1[N+](=O)[O-])C(=O)NC(C)c1ccccc1 (stereo not given) | 50.8% (active) |
| CCCCc1c(O)nc(SCC(=O)Nc2ccc3c(c2)CCC3)[nH]c1=O | 51.8% (active) |
| COc1cc(C)c(C(=O)Oc2cc(C)c(C(=O)O)c(O)c2C)c(O)c1C | 70.7% (active) |
| O=C(c1cc(-c2ccco2)nc2ccccc12)N(Cc1nnc(-c2ccc(Cl)cc2)o1)C1CC1 | 2.98% (inactive) |
| COc1ccc(OC)c(C2=NS(=O)(=O)N(C)C(C(=O)Nc3ccc(C(C)=O)cc3)=C2)c1 | 45% (active) |
| NNC(=O)C(Cc1ccc(O)cc1)N1Cc2ccccc2C1=O (stereo not given) | 29.4% (inactive) |
| CC1(C)Cc2ccccc2/C(=C/C(=O)c2ccccc2)N1 | 36.2% (inactive) |
| COc1ccc(NC(=O)CSc2nnc(Cc3ccccc3)c(=O)n2N)c(OC)c1 | 54.2% (active) |
| Cc1ccc(NNC(N)=S)cc1Cl | 50.5% (active) |
| CC1(C(=O)NCc2ccco2)Cc2c(-c3cccc(C(N)=O)c3)ccnc2O1 (stereo not given) | 59.3% (active) |
| C/C(CC1CC(C)(C)OC1=O)=N/Nc1nc(-c2ccccc2)cs1 (stereo not given) | 54.3% (active) |
| CCN(CC)CC(=O)Nc1ccc(-c2nc3cc(NC(=O)CN(CC)CC)ccc3o2)cc1 | 39.6% (inactive) |
| CCOc1ccc(CCNC(=O)COC(=O)COc2ccc(Br)cc2)cc1OCC | 56.3% (active) |
| Cc1ccc(S(=O)(=O)NCc2ccncc2)c(C)c1C | 59.5% (active) |
| O=C(NCC1CCCO1)c1ccc(NC(=O)c2cccc([N+](=O)[O-])c2)cc1 (stereo not given) | 54% (active) |
| CCOc1ccc(OCCN2C(=O)NC(Cc3c[nH]c4ccccc34)C2=O)cc1 (stereo not given) | 58.2% (active) |
| O=C(CN1CCN(S(=O)(=O)c2cc(Cl)ccc2Cl)CC1)Nc1ccc2c(c1)OCCO2 | 59.1% (active) |
| CS/C(=C\[N+](=O)[O-])Nc1ccc(OC(F)(F)F)cc1 | 84.6% (active) |
| CCCNC(=O)c1sc2c(c1C(=O)Nc1ccccn1)CCCC2 | 42.7% (active) |
| CC(=O)Nc1ccc(NC(=O)CSc2nnnn2C2CCCCC2)cc1 | 44.5% (active) |
| CN(C)C(=O)Cn1c(SCC(=O)Nc2ccc3c(c2)OCO3)nc2ccccc21 | 28.2% (inactive) |
